# Screen size: about 410,000 compounds; about 260 (0.063%) were called active. Not shown: some 2% with an inconclusive outcome. The sample as a whole holds a higher share of actives than the screen did. A number with no mark means an inactive call. Calls follow the shape of the dose curve; as a rule, active = well fitted activation curve with a large enough effect; inconclusive = small, poorly fitted or top-dose-only effect; inactive = no such curve, though single readings can be large or run the other way.
# Assay: qHTS for compounds that reverse cellular toxicity of Amyloid beta (A-beta) peptide in yeast: Primary Screen; also: nearly all actives have a fitted effect of over 55% in size
# Settings: yeast expressing A-beta42, growth rescue, OD600, 48 h; series mostly up to 46.1 µM; growth rescue: at the top concentration
# Excerpt: The A-beta peptide is produced by the processing of the amyloid precursor protein (APP) by two proteases, beta and gamma secretases. […] A-beta42 is regarded as the most amyloidogenic form due to its hydrophobicity; however, precisely how A-beta42 induces neurotoxicity is unclear. To understand further this biology and its potential therapeutic implications for human neurodegenerative disease, a quantitative high-throughput screen for compounds that reverse the cellular toxicity of the A-beta peptide was developed. A yeast based screen was used because it recapitulates the salient feature of protein mis-folding disorder accurately. This cell-based phenotypic screen provides a significant, unbiased advantage by letting the compounds and models inform us which proteins or pathways are most relevant. The ideal chemical candidates would therefore have activity in both our primary yeast and secondary neuronal toxicity assays, as well as in mouse models. They will be valuable tools for dissecting diverse protein homeostasis pathologies and could potentially become the focus for future pre-clinical development. For this luminescence assay, inhibition of A-beta rescues the toxic effect in the yeast cell, resulting in increase of signals and the desired phenotype of "Activator". This screen is run against the Molecular Libraries Small Molecule Repository (MLSMR) and the NCGC Sytravon Library Collection.
# NIH Chemical Genomics Center [NCGC]
# NIH Molecular Libraries Probe Centers Network [MLPCN]
# Assay Submitter (PI): Susan Lindquist, Whitehead Institute, Massachusetts Institute of Technology
# [1] Vassar R,et al (1999). Beta-secretase cleavage of Alzheimer's amyloid precursor protein by the transmembrane aspartic protease BACE. Science. 286: 735-741.
# [2] Yan R, et al (1999). Membrane-anchored aspartyl protease with Alzheimer's disease beta-secretase activity. Nature. 402: 533-536.
# Two and a half microliter / well of yeast growth medium were dispensed in a 1536 assay plate. Compounds were pinned using the Kalypsys robotic system followed by addition of 2.5 uL / well yeast solution. The assay plates were incubated at 30 C. After 48 hr, the absorbance signal at 600 nm was obtained using the PerkinElmer ViewLux plate reader to assess yeast growth. The data was normalized to the positive control of an equimolar mixture of ferric chloride (FeCl3) and clioquinol and to the negative control DMSO.
# Potency is read from the fitted curve at half-maximal effect.
SMILES,growth rescue [%],Potency
CCOC(=O)c1cc2c(=O)n3ccccc3nc2n(CCCOC)c1=NC(=O)C(C)Oc1ccccc1 (stereo not given),-6.19,
Cc1nnc(N2CCCC(C(=O)NCCN(C)C)C2)c2nn(-c3ccccc3)c(C)c12 (stereo not given),-0.421,
Cc1c(-c2nc(-c3ccc4c(c3)OCO4)no2)nnn1-c1ccc(Br)cc1F,-2.02,
CCc1cccc(NC(=O)Cn2nc(CC)n3c(cc4cc(C)ccc43)c2=O)c1,2.28,
CCn1c(CNC(=O)C23CC4CC(CC(C4)C2)C3)nnc1SCC(=O)Nc1ccc(OC)cc1,-8.21,
Cc1ccc(N(CC(=O)NCc2ccc(Cl)cc2)S(=O)(=O)N(C)C)cc1,13,
C#CCOc1ccc(C2CC(=O)Nc3c2c(C)nn3-c2nc(C)cc(C)n2)cc1 (stereo not given),2.23,
FC(F)(F)c1ccccc1Cc1c(-c2ccccc2)nc2c3ccccc3ccn12,,12.6 µM (active)
Cc1cccc(C)c1NC(=S)N(Cc1cccnc1)Cc1ccccc1Cl,17.9,
Cn1c(=O)c2c(-c3ccccc3Br)n(Cc3ccccc3)cc2n(C)c1=O,-12.3,
CCn1c(CN2CCC(C)CC2)nc2cc(NC(=O)c3ccccc3[N+](=O)[O-])ccc21,0.862,
CCOc1ccccc1C(=O)Nc1ccc(S(=O)(=O)N2CCCCC2c2cccnc2)cc1 (stereo not given),-13.3,
CCN1C(=O)[C@H]2[C@@H](c3ccc(C(F)(F)F)cc3)N[C@]3(CCCN(Cc4ccc(Br)cc4)C3=O)[C@H]2C1=O,27.1,
CCCn1c(=S)[nH]c2ccc(C(F)(F)F)cc21,31.8,
COc1ccccc1N1CCN(C(=O)C2CCN(S(=O)(=O)c3c(C)noc3/C=C/c3ccc(C)cc3)CC2)CC1,-1.97,
O=C(CSc1ccc([N+](=O)[O-])cn1)Nc1ccc(N2CCOCC2)c(Cl)c1,,22.4 µM (active)
CC1=C(c2ccc(C)cc2)S(=O)(=O)NC1=NCCCN1CCN(c2cc(C)ccc2C)CC1,7.63,
CNS(=O)(=O)c1ccc2c(c1)[nH]c(=S)n2C,1.96,
COc1ccc(N2CCN(C(=O)CSCc3nc(-c4ccccc4Cl)oc3C)CC2)cc1,-16.8,
COc1cc(OC)cc(-c2nc3nc(C)c(CCC(=O)Nc4ccc(C)cc4)c(C)n3n2)c1,-8.3,
CCN(CCCNC(=O)c1ccc(Sc2ccc(C)cc2)c(NC(C)=O)c1)c1cccc(C)c1,-1.54,
O=C(CSc1oc(-c2ccccc2)nc1S(=O)(=O)c1ccc(Br)cc1)NC1CCCCC1,5.91,
COc1ccc(CCN2C(=O)c3oc4cc(C)cc(C)c4c(=O)c3C2c2ccccc2F)cc1OC (stereo not given),-7.53,
COCCNC(=O)CSc1nc(-c2ccccc2)[nH]c1-c1ccc(C)cc1,-13.5,

SMILES,growth rescue [%],Potency
CCCCN(C)S(=O)(=O)c1ccc(C(=O)Nc2sc3c(c2C(N)=O)CC(C)(C)NC3(C)C)cc1,-10.9,
Cn1c(=O)c2c(nc(Oc3ccc(C#N)cc3)n2Cc2ccc(Cl)cc2Cl)n(C)c1=O,-7.43,
O=C(Nc1cc(Cl)cc(Cl)c1)c1ccc2c(c1)N(Cc1cccc(Cl)c1)C(=O)c1ccccc1S2=O (stereo not given),-1.8,
COCCNc1ncnc2c1c(-c1ccccc1)cn2-c1ccc(C)c(Cl)c1,-0.39,
CCN1C(=O)c2ccccc2S(=O)c2ccc(C(=O)NCc3ccc(F)cc3)cc21 (stereo not given),16.3,
COc1ccc(OC)c(-n2nnc3c(sc4nc(C)c(Br)c(C)c43)c2=O)c1,-12.2,
COc1ccccc1CNC(=O)C(Cc1ccccc1)NS(=O)(=O)c1ccc2c(c1)oc(=O)n2C (stereo not given),0.772,
Cc1cccc(Cn2c(CN3CCC(C(=O)NCc4ccccc4Cl)CC3)cc3ccccc32)c1,10.4,
COc1cc(C(=O)Nc2ccc(OCc3cc(=O)n4cc(C)sc4n3)cc2)cc(OC)c1OC,-12.8,
CCOc1ccc(CNC(=O)c2ccc(CS(=O)c3ccccc3)o2)cc1 (stereo not given),-8.75,
CCOC(=O)c1c(NC(=O)CSc2cn(CCNC(=O)c3cccc(C(F)(F)F)c3)c3ccccc23)sc2c1CCC2,-8.29,
Cc1ccc(Cl)cc1NC(=O)COC(=O)CC(C)(C)C,7.7,
Cc1cccc(NC(=O)C2CCCN2S(=O)(=O)c2cccc3nsnc23)c1C (stereo not given),-2.47,
COc1ccc(S(=O)(=O)N2CCN(C(=O)NC3CCCCC3)CC2)cc1,-11,
COc1ccc(CN2CCc3nc(Nc4ccccc4)ncc3C2)c(OC)c1OC,4.24,
Cc1cccc(OCCSc2nc3ccccc3n2CC(=O)N2CCCCC2)c1C,-18.2,
COc1cccc(NC(=O)CSC2=Nc3ccccc3C3=NC(CC(=O)NC4CCCCC4)C(=O)N23)c1 (stereo not given),-14.8,
Cc1ccc2oc3c(c(=O)c2c1)C(c1ccc(O)cc1)N(Cc1ccc2c(c1)OCO2)C3=O (stereo not given),5.68,
CCOCCc1nn2c(=O)cc(COC(=O)CNC(=O)c3ccc(C(C)(C)C)cc3)nc2s1,-7.06,
CCOc1ccc(-c2cc3nc(C4CCN(C(=O)OC(C)(C)C)CC4)c(C(=O)Nc4cccc(CC)c4)cn3n2)cc1,-2.51,
CCOC(=O)c1c(NC(=O)/C(C#N)=C/c2ccccc2)sc2c1CCC2,-4.42,
COc1ccc(-c2nn(CC(=O)NC3CCCC3)c3c2cnc2ccc(F)cc23)cc1,-2.71,
COc1cc(C(=O)Nc2ccc(-n3c(C)nc4ccccc4c3=O)cc2)cc(OC)c1OC,-7.82,
COc1ccc(C2C(=O)N(C3CCCCC3)CC(=O)N2Cc2ccccc2Cl)cc1OC (stereo not given),-19.9,

SMILES,growth rescue [%],Potency
Cc1cc2nn(-c3ccc(Cl)cc3)nc2cc1NC(=O)C(C)C,-14.3,
CCCCNC(=O)C1CCCN(c2nnc(C)c3c(C)n(-c4ccc(Cl)cc4)nc23)C1 (stereo not given),-17.8,
CCCCn1c(=N)c(S(=O)(=O)c2ccccc2)cc2c(=O)n3cccc(C)c3nc21,0.43,
COc1ccccc1CN1CCC(CNC(=O)c2cnn(-c3ccccc3Cl)c2C2CCN(C(=O)OC(C)(C)C)CC2)CC1,12.1,
Cc1ccc(NC(=O)c2nc(S(=O)(=O)Cc3cccc(C)c3)ncc2Cl)cc1,-33.4,
CC(C)(C)NC(=O)NC(=O)COC(=O)Cc1ccc(Cl)cc1Cl,,11.2 µM (active)
CCOC(=O)N1CCc2c(sc3c2c(=O)n(Cc2ccccc2)c(=O)n3CC(=O)Nc2cccc(C)c2)C1,1.66,
Cc1ccc(CN(Cc2cccnc2)C(=S)Nc2cccc(Cl)c2C)cc1,,11.2 µM (active)
COc1ccc(OCCCn2c(C)nc3cc(C)c(C)cc32)cc1,-4.77,
O=C(NC1CC(=O)N(c2ccccc2)C1)c1ccco1 (stereo not given),11.5,
CCOC(=O)c1cnc2c(C)cc(Cl)cc2c1NCCc1ccc(OC)c(OC)c1,-7.55,
CCc1ccc(NC(=O)CN2C(=O)C(c3ccccc3)=NC23CCCCCC3)cc1,-33.6,
Cc1nnc(N2CCC(C(=O)Nc3ccc(F)cc3)CC2)c2nn(-c3ccc(Cl)cc3)c(C)c12,5.45,
COc1ccc(C(=O)NC(=S)NC2CCCCC2)cc1,,12.6 µM (active)
COc1ccc(-c2onc(C)c2C)cc1S(=O)(=O)NCc1cccs1,-11.1,
CCS(=O)(=O)N1CCC(n2c(C)nc3cccnc32)CC1,-4.75,
Cn1c(=O)c2c(ncn2CC(=O)Nc2cccc(C(F)(F)F)c2)n(C)c1=O,-3.94,
O=c1cc(COc2cccc(C(F)(F)F)c2)nc2sc3c(n12)CCCC3,2.31,
Cc1nn(C(C)C(=O)Nc2ccc(C(C)C)cc2)c(=O)c2c1sc1ccccc12 (stereo not given),17.1,
COc1cccc(-c2cc(C(=O)Nc3ccc(C)cc3)[nH]n2)c1,-6.21,
Cc1ccc(C(=O)CSc2nc(-c3ccccc3)nc3c2CCCC3)c(C)c1,-11.5,
COc1cc(OC)c(NC(=O)N2CC3CCCN3c3ccccc32)cc1Cl (stereo not given),-9.37,
COc1ccccc1OCC(=O)Nc1nnc2n1CCS2,-8.79,
Cc1cccc(N(C)C(=O)CS(=O)(=O)c2cccc3nsnc23)c1,-5.59,

SMILES,growth rescue [%],Potency
Cc1ccc(N2CCN(C(=O)CCc3c(C)nc4c(c3C)c(=O)n(C)c(=O)n4C)CC2)c(C)c1,-7.12,
CC(C)CCNC(=O)CSc1nc2ccccc2nc1Cc1ccc(Cl)cc1,9.91,
CCn1cc(C(=O)N2CCN(c3cc(C)ccc3C)CC2)c(=O)c2cc(S(=O)(=O)N(C)C3CCCCC3)ccc21,4.49,
CCOc1ccc(CNC(=O)C2CCN(c3nnc(-n4cccc4CNc4ccc(C)cc4)s3)CC2)cc1OC,-2.64,
CCOc1ccc(NC(=O)CCC(=O)N2CC(C)Oc3ccc(C)cc32)cc1 (stereo not given),7.46,
Cc1ccccc1-n1c(=O)c2ccccc2n(Cc2ccc(F)cc2)c1=O,8.53,
CCN(c1ncnc2c1cnn2-c1ccc(C)cc1)C1CCCCC1,-13.3,
Cc1c(Cl)cccc1NC(=S)N(Cc1ccccc1)Cc1cccnc1,10.9,
COc1cccc(CNC(=O)Cn2ncn3c(cc4ccccc43)c2=O)c1,-12.9,
Cc1ccc(C(=O)N2CCc3cc(CNC(=O)c4ccc(Br)cc4)ccc32)cc1,-7.59,
O=C(CCn1ccc2cc(S(=O)(=O)N3CCCC3)ccc21)NCc1cccc(Cl)c1,2.11,
COc1cc(OC)c(NC(=O)c2nc(-c3ccncc3)no2)cc1Cl,-15.5,
O=C1[C@H]2[C@@H](c3ccc(C(F)(F)F)cc3)N[C@]3(CCCN(Cc4ccc(Cl)cc4)C3=O)[C@H]2C(=O)N1Cc1ccccc1,,8.91 µM (active)
COc1ccc(C2=NC(c3ccncc3)=Nc3ccc(Br)cc3N2)cc1,-13.2,
CCCNC(=S)N1CCC(NC(=O)c2ccc(OC)cc2)CC1,-10.6,
O=C(CNS(=O)(=O)c1cccs1)N1CCN(c2ccccc2Cl)CC1,5.4,
Fc1ccc(Nc2nc(SCc3ccccc3Cl)nc3ccccc23)cc1,-45.3,
Cc1ccc([C@H]2N[C@]3(CCCN(Cc4ccccc4)C3=O)[C@H]3C(=O)N(Cc4ccccc4)C(=O)[C@@H]23)cc1,-6.57,
COc1ccc(CCNC(=O)Cn2c(=O)n(-c3ccccc3)c(=O)c3c(C)c(C)sc32)cc1OC,-4.29,
CCOc1ccccc1NC(=O)Cn1c(=O)n(Cc2ccccc2)c(=O)c2c(C)c(C(=O)N(C)C)sc21,8.18,
CCc1ccc(NC(=O)c2nn(-c3ccc(C)cc3)c(=O)n(C)c2=O)cc1,-10.6,
COc1ccc(-c2cc(NCc3ccc(F)cc3)n3cnnc3n2)cc1,-4.36,
COc1ccccc1OCCC(=O)OCC(=O)NC(=O)NC(C)(C)C,6.23,

# From PubChem BioAssay AID1347071 (National Center for Advancing Translational Sciences (NCATS), 2019)
